# From PubChem BioAssay (NCATS)
# Unmarked numbers belong to inactive results. Results filed as inconclusive are left out. Entries that show only a call come without a potency. Calls of active or inactive are those of the source. Unless noted, calls come from the whole dose curve; as a rule, active = well fitted curve in the direction sought with a large enough effect; inconclusive = small, poorly fitted or top-dose-only effect, or another doubt; inactive = no such curve, though single readings can be large; an effect the other way counts as inactive or inconclusive.
# How the values were obtained:
# [1] = Confirmation and Secondary Assay for Modulators of Hemoglobin Beta Chain Splicing at IVS2 654 locus (AID 910)
# Summary of the method: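 HeLa cells stably carrying EGFP interrupted by mutant beta-globin IVS2-654 intron (CMV-driven) were treated with compound for 2 days at 37C; corrected splicing was scored as total peak GFP intensity per well (488 nm excitation, 500-520 nm emission).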
# [2] = qHTS Assay for Identification of Small Molecule Agonists for Thrombopoietin (TPO) Signaling Pathway (AID 917)
# Summary of the method: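 Murine Ba/F3 cells expressing human TPO receptor and GPIIb-promoter luciferase, IL-3-starved overnight, given compound plus TPO at 26 pM (EC50). After 24 h at 37 C, 5% CO2, luminescence read.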
# [3] = Confirmation and Secondary Assay for Modulators of Hemoglobin Beta Chain Splicing at IVS2 705 locus (AID 930);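 note: HeLa cells stably expressing the EGFP-705 splicing reporter; GFP fluorescence per well restored by corrected splicing of the IVS2-705 intron in EGFP; series mostly up to about 46 µM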
# Summary of the method: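 HeLa cells stably carrying EGFP interrupted by mutant beta-globin intron 2 (IVS2-705) treated 2 days at 37C with compound; 500 nM antisense PNA as control. Correct splicing read as total peak GFP intensity per well by laser-scanning cytometry.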
# [4] = target: Pyruvate kinase (Leishmania mexicana) (UniProt Q27686); assay: qHTS Validation Assay for Inhibitors of Leishmania Mexicana Pyruvate Kinase (AID 945)
# Chain of Pyruvate kinase (Leishmania mexicana) (Q27686 2-499 E452W): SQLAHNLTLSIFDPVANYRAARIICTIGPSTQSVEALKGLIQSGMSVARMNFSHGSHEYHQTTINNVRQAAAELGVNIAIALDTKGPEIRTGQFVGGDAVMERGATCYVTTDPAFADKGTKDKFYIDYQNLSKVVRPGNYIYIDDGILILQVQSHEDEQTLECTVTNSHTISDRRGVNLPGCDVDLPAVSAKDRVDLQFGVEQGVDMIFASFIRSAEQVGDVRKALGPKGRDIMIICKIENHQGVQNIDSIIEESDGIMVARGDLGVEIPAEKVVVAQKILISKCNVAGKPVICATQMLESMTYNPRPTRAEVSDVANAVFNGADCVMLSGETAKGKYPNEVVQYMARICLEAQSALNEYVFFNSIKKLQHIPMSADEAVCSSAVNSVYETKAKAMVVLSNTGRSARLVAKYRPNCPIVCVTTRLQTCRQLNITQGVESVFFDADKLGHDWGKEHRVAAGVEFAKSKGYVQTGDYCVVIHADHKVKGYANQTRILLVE
# Summary of the method: (§1)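 Eight-point qHTS titrations in triplicate, data normalized to DMSO neutral control. Reaction: 0.2 nM LmPYK E451W mutant, 0.5 mM PEP, 0.1 mM ADP, 7 mM MgCl2, pH 7.2, one hour at room temperature; luminescent ATP detection.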
# [5] = target: Pyruvate kinase PKM (Homo sapiens) (UniProt P14618); assay: qHTS Assay for Activators of Human Muscle Pyruvate Kinase (AID 954; active = well fitted curve in the direction sought with a large enough effect, not every such curve was filed as active)
# Chain of Pyruvate kinase PKM (Homo sapiens) (P14618 whole entry, looked up): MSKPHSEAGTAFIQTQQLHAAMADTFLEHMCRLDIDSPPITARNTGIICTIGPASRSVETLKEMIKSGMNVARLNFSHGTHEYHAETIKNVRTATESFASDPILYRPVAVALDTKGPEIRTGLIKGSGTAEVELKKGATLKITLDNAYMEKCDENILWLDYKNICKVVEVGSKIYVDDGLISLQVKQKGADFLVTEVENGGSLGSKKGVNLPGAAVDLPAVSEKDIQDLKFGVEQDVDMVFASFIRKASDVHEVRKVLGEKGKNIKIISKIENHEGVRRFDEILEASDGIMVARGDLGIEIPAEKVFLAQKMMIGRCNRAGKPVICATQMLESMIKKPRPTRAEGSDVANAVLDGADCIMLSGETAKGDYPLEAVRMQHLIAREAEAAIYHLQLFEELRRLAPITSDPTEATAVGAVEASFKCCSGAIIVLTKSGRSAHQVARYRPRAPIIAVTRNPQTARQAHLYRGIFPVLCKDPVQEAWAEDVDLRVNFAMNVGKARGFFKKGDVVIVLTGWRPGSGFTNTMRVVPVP
# Summary of the method: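 Enzyme was run at intermediate activity so both inhibitors and activators could be detected. ATP formed from ADP and PEP by 0.1 nM human PKM2 during a 1 h room-temperature incubation was quantified by coupled luciferase luminescence.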
# [6] = target: Muscarinic acetylcholine receptor M1 (Rattus norvegicus) (UniProt P08482); assay: qHTS Assay for Antagonists of Acetylcholine Muscarinic M1 Receptor: Kinetic Measurement of Intracellular Calcium Response (AID 943); note: nearly all actives have a fitted effect of over 75% in size; note: potency is the fitted concentration of half-maximal effect
# Chain of Muscarinic acetylcholine receptor M1 (Rattus norvegicus) (P08482 whole entry, looked up): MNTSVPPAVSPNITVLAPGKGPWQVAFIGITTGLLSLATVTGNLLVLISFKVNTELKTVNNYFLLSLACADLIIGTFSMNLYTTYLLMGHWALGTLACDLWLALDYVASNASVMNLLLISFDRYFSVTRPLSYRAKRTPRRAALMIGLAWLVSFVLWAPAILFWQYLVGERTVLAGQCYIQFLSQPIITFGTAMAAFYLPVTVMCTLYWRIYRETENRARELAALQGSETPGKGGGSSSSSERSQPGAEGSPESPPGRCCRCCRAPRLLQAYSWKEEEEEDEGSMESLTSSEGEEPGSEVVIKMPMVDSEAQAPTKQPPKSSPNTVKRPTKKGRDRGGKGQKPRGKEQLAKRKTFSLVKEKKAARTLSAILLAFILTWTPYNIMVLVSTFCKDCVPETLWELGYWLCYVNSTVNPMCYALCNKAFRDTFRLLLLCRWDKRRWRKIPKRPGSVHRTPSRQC
# Summary of the method: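 CHO cells expressing rat M1 receptor, Fluo-4 loaded, preincubated 10 min with compound, then stimulated with EC80 carbachol (100 nM final). Kinetic calcium fluorescence over 4 min; response taken as peak over basal signal.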
# [7] = target: Muscarinic acetylcholine receptor M1 (Rattus norvegicus) (UniProt P08482); assay: qHTS Assay for Antagonists of Acetylcholine Muscarinic M1 Receptor: Measurement of IP-One Response (AID 944); note: nearly all actives have a fitted effect of over 75% in size; note: potency is the fitted concentration of half-maximal effect
# Summary of the method: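 CHO cells stably expressing rat M1, pretreated 10 min with compound, then stimulated 30 min with carbachol at EC80 (200 nM) in LiCl-containing buffer pH 7.4; IP1 accumulation read by HTRF competition (665/620 nm).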
# [8] = Cell Viability - LYMP2-001 (AID 921); note: series mostly up to about 92 µM; nearly all actives have a fitted effect of over 70% in size
# Summary of the method: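 Human lymphoblastoid LYMP2-001 cells, 2500 per well, in complete medium, treated 24 h at 37 C. Viability from cellular ATP by CellTiter-Glo luminescence; AC50 from Hill-equation fits of qHTS concentration-response.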
# [9] = MultiTox-Fluor Cytotoxicity Assay - LYMP1-001 - Dead Cells (AID 946)
# Summary of the method: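 In this qHTS, 15 uM tetraoctylammonium bromide defined 100% and DMSO defined basal activity. Lymphoblastoid cells (LYMP1-001, 2500 per well) received compound for 16 hr at 37 C before a fluorogenic dead-cell substrate readout at 485/520 nm.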
# [10] = MultiTox-Fluor Cytotoxicity Assay - LYMP1-001 - Live Cells (AID 947)
# [11] = Cell Viability - LYMP1-002 - Assay at 16 hr (AID 948)
# Summary of the method: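 LYMP1-002 human lymphoblastoid cells, 2500/well, were treated with compounds for 16 hr at 37 C in complete medium. Viability was read as intracellular ATP by CellTiter-Glo luminescence, and AC50 was derived from a Hill fit to concentration-response data.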
# [12] = MultiTox-Fluor Cytotoxicity Assay - LYMP1-002 - Live Cells (AID 955);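 note: cells exposed to compound for 16 hours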
# Summary of the method: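 Human lymphoblastoid LYMP1-002 cells, 2500/well, treated 16 h at 37 C in complete medium. Live-cell protease activity via GF-AFC fluorescence (Ex/Em 405/510) after 60 min reagent incubation; AC50 from Hill fits.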
# [13] = MultiTox-Fluor Cytotoxicity Assay - LYMP1-002 - Dead Cells (AID 960);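 note: cells exposed to compound for 16 h at 37 °C; nearly all actives have a fitted effect of over 60% in size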
# Summary of the method: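 Human lymphoblastoid LYMP1-002 cells, 2500/well, treated 16 h at 37 C; dead-cell protease cleavage of bis-AAF-R110 read by fluorescence (485/520); normalized to DMSO and 15 uM tetraoctylammonium bromide; AC50 from Hill fit.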
# [14] = MultiTox-Fluor Cytotoxicity Assay - LYMP1-003 - Dead Cells (AID 961);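 note: cells exposed to compound for 16 h at 37 °C; nearly all actives have a fitted effect of over 70% in size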
# Summary of the method: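 Acute toxicity is scored as increased dead-cell protease activity in human lymphoblastoid LYMP1-003 cells after 16 h compound exposure in complete culture medium. Activity is normalized to DMSO basal and 15 uM tetraoctylammonium bromide as full response.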
# [15] = MultiTox-Fluor Cytotoxicity Assay - LYMP1-003 - Live Cells (AID 962);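 note: cells exposed to compound for 16 hours at 37 °C; cytotoxic hits lower the live-cell protease signal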
# Summary of the method: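 LYMP1-003 lymphoblastoid cells, 2500/well in complete medium, treated 16 h at 37 C; live-cell protease cleavage of GF-AFC read by fluorescence (Ex/Em 405/510) after 60 min reagent; AC50 from Hill fits of concentration-response.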
# [16] = Cell Viability - LYMP1-003 - Assay at 24 hr (AID 963)
# Summary of the method: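 Human lymphoblastoid LYMP1-003 cells, 2500/well, treated 24 h at 37 C in complete medium. Viability read as intracellular ATP by CellTiter-Glo luminescence after 30 min at room temperature; AC50 from Hill-equation fits of qHTS concentration-response.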
# [17] = target: Pyruvate kinase (Leishmania mexicana) (UniProt Q27686); assay: qHTS Validation Assay for Activators of Leishmania Mexicana Pyruvate Kinase (AID 959)
# Summary of the method: as §1
structure (smiles),measurement,setting,value
CN(C)C(=O)Oc1cccc([N+](C)(C)C)c1,outcome,[1],inactive
same,outcome,[2],inactive
same,outcome,[3],inactive
same,Potency,[4],inactive
same,outcome,[5],inactive
CCN(CC)CCNC(=O)c1ccc(NC(C)=O)cc1,outcome,[1],inactive
same,outcome,[2],inactive
same,outcome,[3],inactive
same,Potency,[6],inactive
same,Potency,[4],inactive
same,outcome,[5],inactive
CC(C)[N+](C)(CCOC(=O)C1c2ccccc2Oc2ccccc21)C(C)C,outcome,[1],inactive
same,outcome,[2],inactive
same,outcome,[3],inactive
same,Potency,[6],11.2 nM (active)
same,Potency,[7],1 nM (active)
same,Potency,[4],inactive
same,outcome,[5],inactive
C[N+](C)(C)CCOC(N)=O,outcome,[1],inactive
same,outcome,[2],inactive
same,outcome,[3],inactive
same,Potency,[4],inactive
same,outcome,[5],inactive
CC[N+](C)(C)c1cccc(O)c1,outcome,[1],inactive
same,outcome,[2],inactive
same,outcome,[3],inactive
same,Potency,[4],inactive
same,outcome,[5],inactive
CCn1cc(C(=O)O)c(=O)c2cc3c(cc21)OCO3,outcome,[1],inactive
same,outcome,[2],inactive
same,outcome,[3],inactive
same,Potency,[7],inactive
same,Potency,[4],inactive
same,outcome,[5],inactive
CCCOc1ccccc1-c1nc2n[nH]nc2c(=O)[nH]1,outcome,[1],inactive
same,outcome,[2],inactive
same,outcome,[3],inactive
same,Potency,[4],inactive
same,outcome,[5],inactive
Cc1ccc(S(=O)(=O)NC(=O)NN2CCCCCC2)cc1,outcome,[1],inactive
same,outcome,[2],inactive
same,outcome,[3],inactive
same,Potency,[7],inactive
same,Potency,[4],inactive
same,outcome,[5],inactive
CCN(CC)CCNC(=O)c1cc(S(C)(=O)=O)ccc1OC,outcome,[1],inactive
same,outcome,[2],inactive
same,outcome,[3],inactive
same,Potency,[4],inactive
same,outcome,[5],inactive
CN(C)C(=O)Oc1ccc[n+](C)c1,outcome,[1],inactive
same,outcome,[2],inactive
same,outcome,[3],inactive
same,Potency,[4],inactive
same,outcome,[5],inactive
CCCCNc1ccc(C(=O)OCCN(C)C)cc1,outcome,[1],inactive
same,outcome,[2],inactive
same,outcome,[3],inactive
same,Potency,[4],inactive
same,outcome,[5],inactive
CCCC(C(=O)OCCN(CC)CC)(c1ccccc1)c1ccccc1,outcome,[1],inactive
same,outcome,[2],inactive
same,outcome,[3],inactive
same,Potency,[6],447 nM (active)
same,Potency,[7],11200 nM (active)
same,Potency,[4],inactive
same,outcome,[5],inactive
CN1CCN(C2=Nc3ccccc3Oc3ccc(Cl)cc32)CC1,outcome,[1],inactive
same,outcome,[2],inactive
same,outcome,[3],inactive
same,Potency,[6],282 nM (active)
same,Potency,[7],3160 nM (active)
same,Potency,[4],inactive
same,outcome,[5],inactive
Cc1scc2c1N(C(=O)CN1CCN(C)CC1)c1ccccc1NC2=O,outcome,[1],inactive
same,outcome,[2],inactive
same,outcome,[3],inactive
same,Potency,[6],31.6 nM (active)
same,Potency,[7],28.2 nM (active)
same,Potency,[4],inactive
same,outcome,[5],inactive
CCn1nc(C(=O)O)c(=O)c2cc3c(cc21)OCO3,outcome,[1],inactive
same,outcome,[2],inactive
same,outcome,[3],inactive
same,Potency,[4],inactive
same,outcome,[5],inactive
COc1ccc(CN(CCN(C)C)c2ccccn2)cc1,outcome,[1],inactive
same,outcome,[2],inactive
same,outcome,[8],inactive
same,outcome,[3],inactive
same,Potency,[4],inactive
same,outcome,[9],inactive
same,outcome,[10],inactive
same,outcome,[11],inactive
same,outcome,[5],inactive
same,outcome,[12],inactive
same,Potency,[13],inactive
same,Potency,[14],inactive
same,outcome,[15],inactive
same,outcome,[16],inactive
FC(F)(F)c1ccccc1-n1ccnc1,outcome,[1],inactive
same,outcome,[2],inactive
same,outcome,[3],inactive
same,Potency,[7],inactive
same,Potency,[4],inactive
same,outcome,[5],inactive
CCN(CC)CCOCCOC(=O)C1(c2ccccc2)CCCC1,outcome,[1],inactive
same,outcome,[2],inactive
same,outcome,[3],inactive
same,Potency,[4],inactive
same,outcome,[5],inactive
CCCN(CCC)CCc1cccc2c1CC(=O)N2,outcome,[1],inactive
same,outcome,[2],inactive
same,outcome,[3],inactive
same,Potency,[6],17800 nM (active)
same,Potency,[4],inactive
same,outcome,[5],inactive
CN(C)CCN(Cc1cccs1)c1ccccn1,outcome,[1],inactive
same,outcome,[2],inactive
same,outcome,[3],inactive
same,Potency,[4],inactive
same,outcome,[5],inactive
CN=C(NC#N)NCCSCc1nc[nH]c1C,outcome,[1],inactive
same,outcome,[2],inactive
same,outcome,[8],inactive
same,outcome,[3],inactive
same,Potency,[7],inactive
same,Potency,[4],inactive
same,outcome,[9],inactive
same,outcome,[10],inactive
same,outcome,[11],inactive
same,outcome,[5],inactive
same,outcome,[12],inactive
same,Potency,[13],inactive
same,Potency,[14],inactive
same,outcome,[15],inactive
same,outcome,[16],inactive
Nc1nc(N)c2nc(-c3ccccc3)c(N)nc2n1,outcome,[1],inactive
same,outcome,[2],inactive
same,outcome,[3],inactive
same,Potency,[7],inactive
same,outcome,[9],inactive
same,outcome,[10],inactive
same,outcome,[11],inactive
same,outcome,[5],inactive
same,outcome,[12],inactive
same,outcome,[17],inactive
same,Potency,[14],inactive
same,outcome,[15],inactive
CN1CCN(CC(=O)N2c3ccccc3C(=O)Nc3cccnc32)CC1,outcome,[1],inactive
same,outcome,[2],inactive
same,outcome,[3],inactive
same,Potency,[4],inactive
same,outcome,[5],inactive
CN/C(=C\[N+](=O)[O-])NCCSCc1ccc(CN(C)C)o1,outcome,[1],inactive
same,outcome,[2],inactive
same,outcome,[3],inactive
same,Potency,[7],inactive
same,Potency,[4],inactive
same,outcome,[5],inactive
